Test [1] has as its target N-terminal Xaa-Pro-Lys N-methyltransferase 1 (Homo sapiens) (UniProt Q9BV86). Put plainly: Confirmatory qHTS for Inhibitors of N-terminal methyltransferase 1 (NTMT1): MTaseGlo Assay (AID 1645874). Further: nearly all actives have a fitted effect of over 65% in size. Further: potency means the concentration at half of the fitted maximal effect.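 On activity change, negative = inhibition: luminescence from SAH made as NTMT1 methylates SPKRIA peptide using SAM; 0% = DMSO control and -100% = no-enzyme control.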 Put shortly:
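MTase-Glo luminescence measured SAH formed by 125 nM NTMT1 from 100 uM SAM and 1 uM SPKRIA peptide over 30 min at room temperature, following 15 min compound preincubation. Percent inhibition against no-enzyme and DMSO controls gave 4-parameter Hill fits.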
For orientation: qHTS replaces the single test concentration by a dilution series.

Test [2] concerns the target Rap guanine nucleotide exchange factor 3 (Homo sapiens) (UniProt O95398). Put plainly: Confirmatory qHTS for antagonist of cAMP-regulated guanine nucleotide exchange factor 3 (EPAC1) (AID 1645880).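 Further: plate controls were DMSO only for no effect and full effect of the ATA control for full effect; nearly all actives have a fitted effect of over 55% in size.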 Put shortly:
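Released BODIPY-GDP fluoresces less than Rap1-bound BODIPY-GDP; the signal is followed at 480/540 nm at 5-min intervals over 30 min, after 5 min at room temperature. Reactions contain 100 nM EPAC1, 250 nM RAP1B-BODIPY-GDP and 50 uM GDP; results are normalized to ATA and DMSO.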

For test [3] the target is unchanged. Put plainly: Counterscreen qHTS for antagonist of cAMP-regulated guanine nucleotide exchange factor 3 (EPAC1) (AID 1645888). Further: % of control where 0% means no effect. Put shortly:
(§1)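 Rap1B-BODIPY-GDP 250 nM + GDP 50 uM; cpds 7-pt, final 9.74 nM–152 uM (activator mode) or from 7.32 nM upwards (inhibitor mode); RT; FI 480/540 nm at 5 and 30 min, then ± cAMP, reread.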

Test [4] shares this target. Put plainly: Counterscreen qHTS for agonist of cAMP-regulated guanine nucleotide exchange factor 3 (EPAC1) (AID 1645889). Further: potency means the concentration at half of the fitted maximal effect; nearly all actives have a fitted effect of over 40% in size. A digest of the protocol:
as §1
In general terms: The purpose of a counterscreen is to sort out artefacts and off-target activity.

Test [5] can be described thus: Primary qHTS for inhibitors of nuclear receptor binding SET domain protein 2 (NSD2) in an isogenic RCH-ACV NSD2 p.E1099K mutant (9B) (AID 1645876). Further: potency means the concentration at half of the fitted maximal effect; nearly all actives have a fitted effect of over 70% in size.
A short description of test [6]: Primary qHTS for inhibitors of nuclear receptor binding SET domain protein 2 (NSD2) in an RCH-ACV wild type WT cells (2C) (AID 1645877). Further: potency means the concentration at half of the fitted maximal effect; nearly all actives have a fitted effect of over 70% in size.
Test [7] addresses Glutathione peroxidase 1 (Homo sapiens) (UniProt P07203). Put plainly: Primary qHTS Assay for Inhibitors of Recombinant Selenoprotein Glutathione Peroxidase 1 (GPX1) (AID 1845191). Further: nearly all actives have a fitted effect of over 65% in size. Put shortly: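 NADPH consumption tracked by fluorescence at 340/450 nm between t=0 and t=15 min, room temperature. Final mix: 10 nM GPX1, 100 nM glutathione reductase, 1 mM GSH, 0.5 mM NADPH, 0.5 mM cumene hydroperoxide, 0.01% BSA; 30 min compound–enzyme preincubation.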

The target in test [8] is Phospholipid hydroperoxide glutathione peroxidase GPX4 (Homo sapiens) (UniProt P36969). In words: Primary qHTS Assay for Inhibitors of Recombinant Selenoprotein Glutathione Peroxidase 4 (GPX4) (AID 1845192). Further: nearly all actives have a fitted effect of over 65% in size. On activity change, negative = inhibition: on the % scale 0 is the no-effect control and ±100 the full control effect. Put shortly:
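NADPH consumption followed by fluorescence at 340/450 nm, t=0 and after 15 min at room temperature. Reaction started with cumene hydroperoxide (0.5 mM final) after 30 min compound–GPX4 preincubation; final 200 nM GPX4, 100 nM GR, 1 mM GSH, 0.5 mM NADPH.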

Test [9] can be described thus: qHTS drug screen for cell cycle checkpoint inhibitors in PARPi-resistant BRCA-mutant ovarian cancer cell lines. (AID 1963452; calls by dose curve). To be noted: PEO1/OlaR viability, CellTiter-Glo luminescence, 96 h, stronger effect = lower value. Put shortly:
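PEO1, PEO4 and PEO1/OlaR ovarian cancer cells, 600 per well, exposed 96 h at 37C to a dilution series. Viability read by CellTiter-Glo luminescence, normalized to DMSO and empty wells; activity summarized as Z-AUC.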

The target in test [10] is Tyrosine-protein kinase Yes (Homo sapiens) (UniProt P07947). Put plainly: qHTS for small molecule inhibitors of Yes1 kinase: Primary Screen (AID 686947).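 Further: plate controls were DMSO with enzyme for no effect and no-enzyme DMSO wells for full effect; nearly all actives have a fitted effect of over 60% in size.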 Put shortly: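 In this qHTS format, inhibition is expressed relative to DMSO controls with enzyme (maximum) and without enzyme (minimum). The 60 min room-temperature reaction uses 0.1 mM ATP, with ADP detected by luminescence.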
Tyrosine-protein kinase Yes (Homo sapiens), sequence (P07947 whole entry, looked up): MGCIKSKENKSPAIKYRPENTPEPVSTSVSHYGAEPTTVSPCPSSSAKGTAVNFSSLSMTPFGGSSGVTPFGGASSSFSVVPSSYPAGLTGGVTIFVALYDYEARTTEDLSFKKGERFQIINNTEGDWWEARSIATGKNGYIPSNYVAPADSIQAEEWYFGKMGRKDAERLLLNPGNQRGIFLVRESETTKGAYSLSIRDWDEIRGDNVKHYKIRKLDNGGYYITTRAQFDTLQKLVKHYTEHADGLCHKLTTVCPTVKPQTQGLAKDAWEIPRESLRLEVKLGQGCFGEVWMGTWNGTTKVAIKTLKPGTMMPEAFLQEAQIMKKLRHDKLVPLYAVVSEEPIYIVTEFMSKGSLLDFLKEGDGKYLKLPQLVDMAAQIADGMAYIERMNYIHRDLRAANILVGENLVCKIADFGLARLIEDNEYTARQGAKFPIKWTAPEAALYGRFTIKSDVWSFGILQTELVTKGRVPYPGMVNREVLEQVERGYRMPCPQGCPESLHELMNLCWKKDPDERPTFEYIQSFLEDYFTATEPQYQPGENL

Test [11] in a line: qHTS for small molecule inhibitors of Yes1 kinase: Counter Assay (AID 686950).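 Further: no kinase present so only ADP-Glo detection of a fixed ADP amount is tested; luminescence from ADP-Glo reporting ADP in a fixed ATP and ADP mixture; 0% = DMSO wells with ATP plus ADP and -100% = ATP-only wells without ADP.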 Put shortly: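 ADP-Glo luminescence read after a 60 min room-temperature incubation of compound with an ATP/ADP mix (0.08 mM/0.02 mM) and no kinase, following a 20 min compound preincubation. Signal scaled between ATP+ADP (max) and 0.1 mM ATP-only (min) wells; Tris pH 7.5, Mg2+, DTT.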
The target in test [12] is Catechol O-methyltransferase (Homo sapiens) (UniProt P21964). In words: Confirmatory Screen for Target Class Profiling of Small Molecule Inhibitors of Methyltransferases (AID 1745852; calls by dose curve; further: potency means the concentration at half of the fitted maximal effect). To be noted: MTase-Glo luminescence, SAH detection, recombinant enzyme; measured here: COMT max response; stronger effect = lower value.
Catechol O-methyltransferase (Homo sapiens), sequence (P21964 whole entry, looked up): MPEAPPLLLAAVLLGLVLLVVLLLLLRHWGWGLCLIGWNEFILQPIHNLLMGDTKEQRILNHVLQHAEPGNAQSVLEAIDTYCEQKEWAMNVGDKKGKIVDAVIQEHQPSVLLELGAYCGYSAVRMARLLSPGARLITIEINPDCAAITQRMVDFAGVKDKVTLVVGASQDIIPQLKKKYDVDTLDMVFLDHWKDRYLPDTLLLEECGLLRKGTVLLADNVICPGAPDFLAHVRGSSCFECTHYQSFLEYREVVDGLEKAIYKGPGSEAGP
Test [13] deals with Guanidinoacetate N-methyltransferase (Homo sapiens) (UniProt Q14353). Described as above. The settings on record: MTase-Glo luminescence, SAH detection, recombinant enzyme; activity change, negative = inhibition: at 57.3 µM (top of the series) unless noted.
For test [14], the target named is Nicotinamide N-methyltransferase (Homo sapiens) (UniProt P40261). Described as above. The settings on record: MTase-Glo luminescence, SAH detection, recombinant enzyme; measured here: NNMT max response; stronger effect = lower value.
Nicotinamide N-methyltransferase (Homo sapiens), sequence (P40261 whole entry, looked up): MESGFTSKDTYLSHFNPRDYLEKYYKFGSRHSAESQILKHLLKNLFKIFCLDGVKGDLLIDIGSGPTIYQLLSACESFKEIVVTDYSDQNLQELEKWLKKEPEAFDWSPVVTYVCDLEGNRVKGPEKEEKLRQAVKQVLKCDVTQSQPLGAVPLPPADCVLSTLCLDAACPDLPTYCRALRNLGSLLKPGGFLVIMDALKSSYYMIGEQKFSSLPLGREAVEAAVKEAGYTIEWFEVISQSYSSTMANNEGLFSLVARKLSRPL
Test [15] deals with Phenylethanolamine N-methyltransferase (Homo sapiens) (UniProt P11086). The description is as above. The settings on record: MTase-Glo luminescence, SAH detection, recombinant enzyme; measured here: PNMT max response; stronger effect = lower value.
Phenylethanolamine N-methyltransferase (Homo sapiens), sequence (P11086 whole entry, looked up): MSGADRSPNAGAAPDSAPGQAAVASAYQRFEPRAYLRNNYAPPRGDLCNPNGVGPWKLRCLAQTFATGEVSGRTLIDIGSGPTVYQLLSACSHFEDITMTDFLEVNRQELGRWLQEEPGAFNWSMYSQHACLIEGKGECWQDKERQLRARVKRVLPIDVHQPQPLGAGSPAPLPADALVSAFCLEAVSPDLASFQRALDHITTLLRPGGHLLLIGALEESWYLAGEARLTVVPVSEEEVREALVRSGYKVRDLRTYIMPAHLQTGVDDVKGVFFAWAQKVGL
Test [16] can be described thus: NCATS anti-infectives library activity on HEK293 viability as a counter-qHTS vs the C. elegans viability qHTS (AID 1745854).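 Further: HEK293 cells exposed to compounds for 24 hr before the viability read; on the % scale 0 is the no-effect control and ±100 the full control effect.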 Put shortly:
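Compound titrations (final up to 41.7 uM) were incubated with HEK293 cells for 24 hr at 37C under 5% CO2. Viable cells were quantified with CellTiter-Glo after 10 min at ambient temperature.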

Test [17] is described as follows: NCATS anti-infectives library activity on the primary C. elegans qHTS viability assay (AID 1745855; calls by dose curve; further: potency means the concentration at half of the fitted maximal effect). A digest of the protocol: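 Titration-based screen in worms: eggs hatched overnight in M9, L1 larvae fed TOP10 capsules in S medium with compound, incubated 21 °C for 7 days; fluorescent objects gated by size and intensity at days 0, 3 and 7.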
Setting [18] is: measured here: PEO1 parental Z-AUC.

Several values for one entry are separate records, joined by “and”; a condition that tells them apart may be missing. Identical values can stand only once. Records with an inconclusive call do not appear. Activity calls are given as the source filed them. Unless noted, the call rests on the fitted dose curve; in most records, active means well fitted curve in the direction sought with a large enough effect; inconclusive means small, poorly fitted or top-dose-only effect, or another doubt; inactive means no such curve, though single readings can be large; an effect the other way counts as inactive or inconclusive.

Glutathione peroxidase 1 (Homo sapiens), sequence (P07203 whole entry, looked up): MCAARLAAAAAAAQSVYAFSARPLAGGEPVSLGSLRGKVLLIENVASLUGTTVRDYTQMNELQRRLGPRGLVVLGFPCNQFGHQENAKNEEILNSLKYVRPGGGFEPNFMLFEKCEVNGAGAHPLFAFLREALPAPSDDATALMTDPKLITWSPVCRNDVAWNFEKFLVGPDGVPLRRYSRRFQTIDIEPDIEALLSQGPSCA
Phospholipid hydroperoxide glutathione peroxidase GPX4 (Homo sapiens), sequence (P36969 whole entry, looked up): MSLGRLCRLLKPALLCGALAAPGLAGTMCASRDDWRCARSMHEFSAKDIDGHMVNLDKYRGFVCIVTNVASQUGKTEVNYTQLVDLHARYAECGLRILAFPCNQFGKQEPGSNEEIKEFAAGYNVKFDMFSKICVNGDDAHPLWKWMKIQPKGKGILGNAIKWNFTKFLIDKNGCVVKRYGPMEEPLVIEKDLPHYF
N-terminal Xaa-Pro-Lys N-methyltransferase 1 (Homo sapiens), sequence (Q9BV86 whole entry, looked up): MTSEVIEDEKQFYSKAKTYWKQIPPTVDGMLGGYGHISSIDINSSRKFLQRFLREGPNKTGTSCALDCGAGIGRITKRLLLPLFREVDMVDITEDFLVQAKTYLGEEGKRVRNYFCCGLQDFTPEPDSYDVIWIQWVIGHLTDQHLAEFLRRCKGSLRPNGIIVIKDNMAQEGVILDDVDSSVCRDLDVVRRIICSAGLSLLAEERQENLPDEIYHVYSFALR
Rap guanine nucleotide exchange factor 3 (Homo sapiens), sequence (O95398 whole entry, looked up): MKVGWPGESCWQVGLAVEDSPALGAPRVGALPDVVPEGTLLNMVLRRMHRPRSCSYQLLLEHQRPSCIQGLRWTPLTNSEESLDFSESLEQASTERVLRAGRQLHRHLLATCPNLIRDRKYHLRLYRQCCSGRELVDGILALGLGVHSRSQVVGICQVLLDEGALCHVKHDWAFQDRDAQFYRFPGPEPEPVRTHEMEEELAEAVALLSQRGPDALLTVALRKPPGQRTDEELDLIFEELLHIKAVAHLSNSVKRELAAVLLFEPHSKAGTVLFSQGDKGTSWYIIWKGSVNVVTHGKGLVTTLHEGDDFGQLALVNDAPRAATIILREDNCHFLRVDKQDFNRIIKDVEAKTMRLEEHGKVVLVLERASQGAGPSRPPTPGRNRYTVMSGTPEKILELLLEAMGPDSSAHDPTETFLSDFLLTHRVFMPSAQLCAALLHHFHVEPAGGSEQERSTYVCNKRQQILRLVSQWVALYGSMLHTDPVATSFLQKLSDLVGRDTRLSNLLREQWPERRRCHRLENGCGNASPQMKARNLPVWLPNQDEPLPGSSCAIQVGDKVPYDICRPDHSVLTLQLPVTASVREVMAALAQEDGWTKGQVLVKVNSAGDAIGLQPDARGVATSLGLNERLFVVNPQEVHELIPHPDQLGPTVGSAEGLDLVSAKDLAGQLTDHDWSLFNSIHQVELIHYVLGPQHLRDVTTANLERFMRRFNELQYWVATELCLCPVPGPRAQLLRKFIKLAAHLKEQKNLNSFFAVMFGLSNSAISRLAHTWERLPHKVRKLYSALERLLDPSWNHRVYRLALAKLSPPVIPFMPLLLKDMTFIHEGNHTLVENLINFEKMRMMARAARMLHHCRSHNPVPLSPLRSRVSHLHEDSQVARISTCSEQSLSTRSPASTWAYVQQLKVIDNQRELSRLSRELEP

Take `Cc1cccc(NC(=O)c2sc3nc(-c4cc5ccc(O)cc5oc4=O)[nH]c(=O)c3c2C)c1`: the results for the Potency in [1] and in test [4] were 6.02 µM (active) and 50.1 µM (active), respectively. In addition, the Potency result in [2] and in [3] was “inactive” each time.

As to `Cc1cc(C)n2c(Nc3c(C)cccc3C)c(-c3ccsc3)nc2n1`, in [1], the Potency entry was “inactive”.

For `Clc1ccc(-c2noc3ncnc(NC4CCCCC4)c23)cc1`, the Potency in test [1] is 15.8 µM (active).

Consider `O=C1N=C(O)S/C1=C\c1ccc2nccnc2c1`, for which the Potency was 18.4 µM (active) in test [5] and 20.6 µM (active) in test [6].

As for `O=c1c2cc3c(cc2nc2sc(Nc4ccccc4)nn12)OCO3`, the Potency entry in test [1] is “inactive”.

As to `Cc1ccc(Nc2cc(N[C@@H]3CCCC[C@@H]3N)nnc2C(N)=O)nc1C`, the Potency is 1.05 µM (active) in [5] and 0.934 µM (active) in [6]. The Potency result in [7] and in test [8] was “inactive” throughout.

On to `COc1cc(Nc2cnc(C#N)c(O[C@H](C)CN(C)C)n2)ncc1-c1cnn(C)c1`, for which the Potency in [5] was 0.148 µM (active); in test [6], 0.833 µM (active). Further, the Potency entry in test [7] and in [8] was “inactive” throughout. In addition, the Z-AUC in test [9] is -0.958 (inactive); in [9] (setting [18]), -0.63; in [9] (measured here: PEO4 Z-AUC) it was -0.472.

As for `Nc1nonc1-c1nc2cnccc2n1C1CCCCC1`, the outcome in test [10] and in test [11] was “inactive” each time. Besides, the Potency is 5.17 µM (active) in [5], 2.91 µM (active) in [6] and 27.1 µM (active) in test [13]. In addition, the activity was -23.3% in test [12], -44.1% in [14] and -20.9% in test [15]. The Potency result in [7] is “inactive”.

In the case of `Cc1cc(Nc2ncnc3ccc(NC4=NC(C)(C)CO4)cc23)ccc1Oc1ccn2ncnc2c1`, the Potency is 18.6 µM (active) in [5] and 16.6 µM (active) in test [6]. Besides, the Potency entry in test [7] and in test [8] was “inactive” throughout. Besides, the Z-AUC in test [9] was -0.395 (inactive); in [9] (setting [18]), -0.0434; in [9] (measured here: PEO4 Z-AUC) it was -0.29.

`Cc1ccc([C@@H]2O[C@H](CO)[C@@H](O)[C@H](O)[C@H]2O)cc1Cc1ccc(-c2ccc(F)cc2)s1`: the Potency is 23.5 µM (active) in test [5] and 20.9 µM (active) in [6]. The Potency entry in [7] and in [8] was “inactive” each time. The Z-AUC in test [9] is -0.931 (inactive); in test [9] (setting [18]), -1.18; in [9] (measured here: PEO4 Z-AUC) it was -1.2.

Consider `O=C(NO)c1cnc(NC2(c3ccccc3)CC2)nc1`, for which the Potency in [5] and in test [6] was 7.42 µM (active) each time. Further, the outcome in test [16] was “inactive”. Also, the Potency result in test [8] is “inactive”. Besides, the Z-AUC in test [9] is -0.236 (inactive); in [9] (setting [18]), 0.229; in test [9] (measured here: PEO4 Z-AUC), 0.185.

Regarding `CC(=O)O/N=C1/C(c2c(O)[nH]c3cc(Br)ccc23)=Nc2ccccc21`, the Potency is 1.84 µM (active) and 2.09 µM (active) in test [5]; 2.06 µM (active) and 2.09 µM (active) in test [6]; 20.5 µM (active) in test [17]. The outcome in test [16] is “inactive”. Further, the Potency result in test [8] is “inactive”.

Source of the values: PubChem BioAssay (NCATS).
